{"source": "the supplement of paper PMC9950053", "note": "Structures can show the parent of a compound that is named as a salt."}
{"system": "Danio rerio larvae (5 dpf)", "assay": "habituation (activity change first vs second 5 min of 1-s interval sound, period 17) minus DMSO control (percentage points); higher = larger habituation measure than DMSO larvae", "conditions": "10 µM; exposure time: 3 h pre-incubation + 3 h imaging", "outline": "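Behavioural measures are expressed in percentage points as the treated group mean minus the control group mean. Groups held 48 larvae and the control held 844. Wild-type zebrafish larvae at 5 dpf received compounds at 10 µM final for 3 h before imaging and throughout 3 h of imaging at 28.5 °C, with frames every 6 s tracked by Z-LaP Tracker. Detections with probability below 0.5 and larvae moving less than 1% of the time were excluded.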"}
{"smiles": "C[C@H](Cc1cc2c(c(C(N)=O)c1)N(CCCO)CC2)NCCOc1ccccc1OCC(F)(F)F", "note": "[Silodosin]", "habituation": 7.86}
{"smiles": "CN1CCN(CCCN2c3ccccc3Sc3ccc(Cl)cc32)CC1", "note": "[Prochlorperazine dimaleate]", "habituation": -8.1}
{"smiles": "CCc1ccc(CCOc2ccc(CC3SC(=O)NC3=O)cc2)nc1", "note": "(configuration not stated) [Pioglitazone hydrochloride]", "habituation": 0.765}
{"smiles": "CC1(C)O[C@@H]2[C@@H](CO[C@@]3(COS(N)(=O)=O)OC(C)(C)O[C@@H]23)O1", "note": "[Topiramate]", "habituation": -1.06}
{"smiles": "C[C@]12CC[C@@H]3c4ccc(O)cc4C[C@@H](CCCCCCCCC[S+]([O-])CCCC(F)(F)C(F)(F)F)[C@H]3[C@@H]1CC[C@@H]2O", "note": "(some centres not stated)", "habituation": -2.02}
{"system": "Danio rerio larvae (5 dpf)", "assay": "combined optomotor response (time in upper well half, down vs up moving lines, periods 7-14) minus DMSO control (percentage points); higher = stronger optomotor response than DMSO larvae", "conditions": "10 µM; exposure time: 3 h pre-incubation + 3 h imaging"}
{"smiles": "C[C@H](Cc1cc2c(c(C(N)=O)c1)N(CCCO)CC2)NCCOc1ccccc1OCC(F)(F)F", "note": "[Silodosin]", "combined optomotor response": 9.04}
{"smiles": "Cn1nnc2c(C(N)=O)ncn2c1=O", "note": "[Temozolomide]", "combined optomotor response": 5.41}
{"smiles": "COc1cc2nc(N3CCN(C(=O)C4COc5ccccc5O4)CC3)nc(N)c2cc1OC", "note": "(configuration not stated) [Doxazosin mesylate]", "combined optomotor response": -3.96}
{"smiles": "CN1CCC[C@@H]1Cc1c[nH]c2ccc(CCS(=O)(=O)c3ccccc3)cc12", "note": "[Eletriptan hydrobromide]", "combined optomotor response": -0.376}
{"smiles": "CN1CCN(CCCN2c3ccccc3Sc3ccc(Cl)cc32)CC1", "note": "[Prochlorperazine dimaleate]", "combined optomotor response": 6.24}
{"smiles": "COc1ccccc1OCCNCC(O)COc1cccc2[nH]c3ccccc3c12", "note": "(configuration not stated) [Carvedilol]", "combined optomotor response": -1.8}
{"smiles": "OCCN(CCO)c1nc(N2CCCCC2)c2nc(N(CCO)CCO)nc(N3CCCCC3)c2n1", "note": "[Dipyridamole]", "combined optomotor response": -1.19}
{"smiles": "C[C@@H](O[C@H]1OCCN(Cc2n[nH]c(=O)[nH]2)[C@H]1c1ccc(F)cc1)c1cc(C(F)(F)F)cc(C(F)(F)F)c1", "note": "[Aprepitant]", "combined optomotor response": 4.63}
{"smiles": "Cc1nc(-c2ccc(OCC(C)C)c(C#N)c2)sc1C(=O)O", "note": "[Febuxostat]", "combined optomotor response": 1.46}
{"smiles": "O=C(O[C@@H]1C[C@@H]2C[C@H]3C[C@H](C1)N2CC3=O)c1c[nH]c2ccccc12", "note": "[Dolasetron mesylate]", "combined optomotor response": -2.11}
{"smiles": "CC(c1cc2ccccc2s1)N(O)C(N)=O", "note": "(configuration not stated) [Zileuton]", "combined optomotor response": -0.859}
{"smiles": "CNC(=O)c1ccccc1Sc1ccc2c(/C=C/c3ccccn3)n[nH]c2c1", "note": "[Axitinib]", "combined optomotor response": 3.98}
{"smiles": "O=C1CCc2cc(OCCCCc3nnnn3C3CCCCC3)ccc2N1", "note": "[Cilostazol]", "combined optomotor response": 5.41}
{"smiles": "CCN(Cc1ccncc1)C(=O)C(CO)c1ccccc1", "note": "(configuration not stated) [Tropicamide]", "combined optomotor response": 0.19}
{"smiles": "Nc1ncn([C@@H]2O[C@H](CO)[C@@H](O)[C@H]2O)c(=O)n1", "note": "[5-Azacytidine]", "combined optomotor response": 3.71}
{"smiles": "COc1ccc(Cl)cc1C(=O)NCCc1ccc(S(=O)(=O)NC(=O)NC2CCCCC2)cc1", "note": "[Glibenclamide]", "combined optomotor response": 1.3}
{"smiles": "O=C(c1ccc(OCCN2CCCCC2)cc1)c1c(-c2ccc(O)cc2)sc2cc(O)ccc12", "note": "[Raloxifene hydrochloride]", "combined optomotor response": -1.27}
{"smiles": "CCc1ccc(CCOc2ccc(CC3SC(=O)NC3=O)cc2)nc1", "note": "(configuration not stated) [Pioglitazone hydrochloride]", "combined optomotor response": -1.77}
{"smiles": "CCCCCOC(=O)Nc1nc(=O)n([C@@H]2O[C@H](C)[C@@H](O)[C@H]2O)cc1F", "note": "[Capecitabine]", "combined optomotor response": 4.98}
{"smiles": "CC(C)[C@H]1CC[C@H](C(=O)N[C@H](Cc2ccccc2)C(=O)O)CC1", "note": "[Nateglinide]", "combined optomotor response": 3.95}
{"smiles": "Cc1cccc(CN2CCN(C(c3ccccc3)c3ccc(Cl)cc3)CC2)c1", "note": "(configuration not stated) [Meclizine dihydrochloride]", "combined optomotor response": -13.9}
{"smiles": "CC1(C)O[C@@H]2[C@@H](CO[C@@]3(COS(N)(=O)=O)OC(C)(C)O[C@@H]23)O1", "note": "[Topiramate]", "combined optomotor response": -3.96}
{"smiles": "CC[C@H](C)C(=O)O[C@H]1C[C@@H](C)C=C2C=C[C@H](C)[C@H](CC[C@@H]3C[C@@H](O)CC(=O)O3)[C@H]21", "note": "[Lovastatin]", "combined optomotor response": 5.24}
{"smiles": "Cc1cccc(C)c1OCC(C)N", "note": "(configuration not stated) [Mexiletine hydrochloride]", "combined optomotor response": 2.6}
{"smiles": "C[C@]12CC[C@@H]3c4ccc(O)cc4C[C@@H](CCCCCCCCC[S+]([O-])CCCC(F)(F)C(F)(F)F)[C@H]3[C@@H]1CC[C@@H]2O", "note": "(some centres not stated)", "combined optomotor response": 2.46}
{"smiles": "COc1ccc(-c2ccc3cc(C(=O)O)ccc3c2)cc1C12CC3CC(CC(C3)C1)C2", "note": "[Adapalene]", "combined optomotor response": 0.129}
{"smiles": "CN(C)CC/C=C1/c2ccccc2COc2ccc(CC(=O)O)cc21", "note": "[Olopatadine hydrochloride]", "combined optomotor response": 8.84}
{"smiles": "C=C1[C@H](CO)[C@@H](O)C[C@@H]1n1cnc2c(=O)[nH]c(N)nc21", "note": "[Entecavir]", "combined optomotor response": 3.44}
{"smiles": "CCOC(=O)[C@H](CCc1ccccc1)N[C@H]1CCc2ccccc2N(CC(=O)O)C1=O", "note": "[Benazepril hydrochloride]", "combined optomotor response": 5.66}
{"smiles": "CCCCCCCCc1ccc(CCC(N)(CO)CO)cc1", "combined optomotor response": -4.85}
{"smiles": "Cn1cnc([N+](=O)[O-])c1Sc1ncnc2[nH]cnc12", "note": "[Azathioprine]", "combined optomotor response": 2.29}
{"smiles": "CCCCc1nc(Cl)c(CO)n1Cc1ccc(-c2ccccc2-c2nnn[nH]2)cc1", "note": "[Losartan potassium]", "combined optomotor response": -0.522}
